From the supplement of paper PMC11628255, “Interference of metal ions on the bioluminescent signal of firefly, Renilla, and NanoLuc luciferases in high-throughput screening assays” (Frontiers in Chemistry, 2024)
± gives the standard deviation of the averaged measurements.

What was measured:
[1] = tested on: NanoLuc luciferase (NLuc); test: residual bioluminescent signal relative to negative (DMSO) control; higher = less interference (more residual luciferase signal)
Procedure, shortened: (§1)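 Metal salts in water were tested at 0.01, 1 and 5 mM final against purified firefly, NanoLuc or Renilla luciferase, with a 10 min room-temperature pre-incubation and a luminescence read 10 min after substrate addition. Each value of residual signal is a well's luminescence as a percentage of the plate's mean vehicle-only signal.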

[2] = tested on: Renilla luciferase (RLuc); test: as above
Procedure, shortened: as §1

[3] = metal salt concentration 0.01 mM, HEPES conditions (100 mM HEPES, 0.1% BSA, pH 7.5)
[4] = metal salt concentration 0.01 mM, screening conditions (PBS, 0.1% BSA, pH 7.4)
[5] = metal salt concentration 1 mM, HEPES conditions (100 mM HEPES, 0.1% BSA, pH 7.5)
[6] = metal salt concentration 1 mM, screening conditions (PBS, 0.1% BSA, pH 7.4)
[7] = metal salt concentration 5 mM, HEPES conditions (100 mM HEPES, 0.1% BSA, pH 7.5)
[8] = metal salt concentration 5 mM, screening conditions (PBS, 0.1% BSA, pH 7.4)
[9] = metal salt concentration 0.01 mM, HEPES conditions (100 mM HEPES, 0.05% BSA, 0.3 M sodium ascorbate, pH 7.5)
[10] = metal salt concentration 0.01 mM, screening conditions (50 mM Tris-HCl, […] KH2PO4, […] NaCl, 0.25 mM EDTA, 0.1% BSA, 0.3 M sodium ascorbate, pH 7.4)
[11] = metal salt concentration 1 mM, HEPES conditions (100 mM HEPES, 0.05% BSA, 0.3 M sodium ascorbate, pH 7.5)
[12] = metal salt concentration 1 mM, screening conditions (50 mM Tris-HCl, […] KH2PO4, […] NaCl, 0.25 mM EDTA, 0.1% BSA, 0.3 M sodium ascorbate, pH 7.4)
[13] = metal salt concentration 5 mM, HEPES conditions (100 mM HEPES, 0.05% BSA, 0.3 M sodium ascorbate, pH 7.5)
[14] = metal salt concentration 5 mM, screening conditions (50 mM Tris-HCl, […] KH2PO4, […] NaCl, 0.25 mM EDTA, 0.1% BSA, 0.3 M sodium ascorbate, pH 7.4)

| Structure (SMILES) | residual bioluminescent signal [1, 3] [%] | residual bioluminescent signal [1, 4] [%] | residual bioluminescent signal [1, 5] [%] | residual bioluminescent signal [1, 6] [%] | residual bioluminescent signal [1, 7] [%] | residual bioluminescent signal [1, 8] [%] | residual bioluminescent signal [2, 9] [%] | residual bioluminescent signal [2, 10] [%] | residual bioluminescent signal [2, 11] [%] | residual bioluminescent signal [2, 12] [%] | residual bioluminescent signal [2, 13] [%] | residual bioluminescent signal [2, 14] [%] |
| --- | --- | --- | --- | --- | --- | --- | --- | --- | --- | --- | --- | --- |
| O=[N+]([O-])[O-].[K+] [potassium nitrate] | 95.2 ± 2.4 | 104 ± 1.6 | 90.9 ± 1.1 | 94.9 ± 3.4 | 101 ± 2 | 101 ± 4.7 | 110 ± 7.7 | 101 ± 7.9 | 104 ± 1.4 | 108 ± 11 | 109 ± 5.3 | 102 ± 3.8 |
| [Cl][Sn][Cl] [tin(II) chloride] | – | – | – | – | – | – | 103 ± 4.7 | 96.3 ± 7.4 | 103 ± 11 | 95.3 ± 12 | 92.9 ± 2.4 | 11.3 ± 2.3 |
| O=[N+]([O-])[O-].O=[N+]([O-])[O-].[Ni+2] [nickel(II) nitrate] | 89 ± 2 | 94.5 ± 3.8 | 87.6 ± 4.2 | 91.4 ± 1.8 | 89.9 ± 2.2 | 78.1 ± 3.4 | 82.5 ± 12 | 99.08 ± 0.95 | 57.9 ± 4.5 | 79.3 ± 3.2 | 22.4 ± 2.8 | 52.7 ± 11 |
| O=[N+]([O-])[O-].O=[N+]([O-])[O-].O=[N+]([O-])[O-].[Ga+3] [gallium(III) nitrate] | – | – | – | – | – | – | 105 ± 12 | 98.9 ± 6 | 10.6 ± 0.8 | 112 ± 11 | 3.03 ± 1.8 | 1.92 ± 1.4 |
| O=[N+]([O-])[O-].O=[N+]([O-])[O-].[Ca+2] [calcium nitrate] | 97.1 ± 2.3 | 96.46 ± 0.94 | 102 ± 5.5 | 97.6 ± 4.1 | 109 ± 3.1 | 92.6 ± 4.6 | 83 ± 5.8 | 79.9 ± 9.1 | 92.3 ± 4.3 | 86.7 ± 4.6 | 106 ± 6.2 | 19.5 ± 7.2 |
| O=[N+]([O-])[O-].O=[N+]([O-])[O-].[Zn+2] [zinc nitrate] | – | – | – | – | – | – | 86 ± 1.9 | 96.8 ± 8.7 | 11.8 ± 2.2 | 85.7 ± 3.5 | 1.13 ± 0.12 | 14.9 ± 12 |
| O=[N+]([O-])[O-].O=[N+]([O-])[O-].[Cd+2] [cadmium nitrate] | 93.8 ± 1.4 | 98.2 ± 1.1 | 74.64 ± 0.51 | 62.1 ± 7.8 | 84.1 ± 2.6 | 22.1 ± 1.6 | 100 ± 15 | 102 ± 9.5 | 11.8 ± 0.97 | 45.6 ± 6.1 | 1.41 ± 0.32 | 12.2 ± 3.1 |
| O=[N+]([O-])[O-].O=[N+]([O-])[O-].O=[N+]([O-])[O-].[Al+3] [aluminium nitrate] | – | – | – | – | – | – | 85.7 ± 7.3 | 91.1 ± 1 | 7.39 ± 0.84 | 90.2 ± 1.4 | 103 ± 2.5 | 94.2 ± 6.2 |
| O=[N+]([O-])[O-].O=[N+]([O-])[O-].[Pb+2] [lead(II) nitrate] | – | – | – | – | – | – | 102 ± 1.7 | 112 ± 8.2 | 42.9 ± 4.4 | 69.9 ± 14 | 30.2 ± 3.3 | 5.96 ± 0.97 |
| O=[N+]([O-])[O-].[Li+] [lithium nitrate] | 93.22 ± 0.49 | 96.7 ± 1 | 97 ± 3.4 | 95.4 ± 4.8 | 102 ± 3.7 | 97.1 ± 3.3 | 88.6 ± 6.9 | 87.4 ± 5.8 | 94.2 ± 14 | 86.8 ± 1.4 | 97.7 ± 6.4 | 88.5 ± 5.5 |
| O=[N+]([O-])[O-].[Na+] [sodium nitrate] | – | – | – | – | – | – | 93.9 ± 5.2 | 101 ± 3.4 | 96.7 ± 2.8 | 97.6 ± 5.2 | 109 ± 7.3 | 107 ± 2.8 |
| O=[N+]([O-])[O-].O=[N+]([O-])[O-].[Cu+2] [copper(II) nitrate] | – | – | – | – | – | – | 99.3 ± 10 | 104 ± 6.5 | 0.774 ± 0.61 | 0.583 ± 0.34 | 0.774 ± 0.24 | 0.897 ± 0.62 |
| O=[N+]([O-])[O-].[Ag+] [silver nitrate] | – | 28 ± 4.6 | – | 1.98 ± 0.46 | – | 2.05 ± 0.58 | – | – | – | – | – | – |
